Screening results as filed in PubChem BioAssay.
This is a sample that favours compounds with a hit; in the whole collection about 7.4% have one here.
HEK293 viab = reduces viability of HEK-293 SNCA reporter cells. 150,000 tested, 0.12% active. Potency, µM (series often up to 57.1 µM), for inactives: top-dose activity change, negative = cytotoxicity, most hits filed as cytotoxic. HEK-293-SNCA-luc viability, GF-AFC fluorescence, 24 h;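 also: 0% = DMSO-treated cells and -100% = medium-only wells without cells; nearly all actives have a fitted effect of over 30% in size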
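HEK-293-SNCA-luc cells (1500/well) plated 24 h, then exposed 24 h to a dilution series; GF-AFC added 30 min at 37C, fluorescence 405/540 nm; normalised to medium-only and DMSO wells, Hill fit.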
Luciferase inh = Photinus pyralis luciferase inhibition; AID 1347043; 76,000 tested, 2.5% active; Potency, µM (titrated, usually from 115 µM), hits mostly inhibitors; P08659; purified P. pyralis luciferase, luminescence, biochemical; also: nearly all actives have a fitted effect of over 65% in size
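Purified P. pyralis luciferase (10nM final) in 50mM Tris acetate pH 7.5, 10mM Mg acetate, 0.01% Tween-20, 0.05% BSA with 10uM D-luciferin and 10uM ATP. Compounds titrated qHTS. Luminescence imaged on CCD.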
HEK293 tox = cytotoxic compounds in HEK 293 cells; HEK 293 viability, ATP luminescence (CellTiter-Glo), 48-72 h; Potency, µM (titrated, usually from 115 µM), for inactives: at the top dose activity change, negative = cytotoxicity, actives largely listed as inhibitors; 94,000 tested, 6.6% active; also: nearly all actives have a fitted effect of over 60% in size
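Cytotoxicity was scored by loss of ATP-coupled luminescence (CellTiter-Glo) in HEK 293 cells. Compound treatment ran 48 or 72 hr at 37 degree Celsius, 5% CO2, 95% humidity.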
NIH3T3 tox = cytotoxic compounds in NIH 3T3 cells | NIH 3T3 viability, CellTiter-Glo ATP luminescence, 48-72 h | 94,000 tested, 4.3% active | Potency, µM (titrated, usually from 96.7 µM), for the others: at the highest dose activity change, negative = cytotoxicity, actives largely listed as inhibitors; also: nearly all actives have a fitted effect of over 55% in size
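NIH 3T3 cells at 400 cells/well received 23 nL of compound by pintool and were incubated 48 or 72 h at 37 °C. Viability was read as ATP-coupled CellTiter-Glo luminescence.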
hNpr1 antagonist = blocks ANP-stimulated signaling of human Npr1 receptor; HEK293 hNpr1 GloSensor cGMP, ANP-stimulated luminescence; Potency, µM (series often up to 46.3 µM), without a hit: at the highest dose activity change, negative = inhibition, hits mostly inhibitors; 76,000 tested, 1.6% active; AID 1347048; calls by dose curve; also: nearly all actives have a fitted effect of over 60% in size
Target sequence (P16066 whole entry, looked up): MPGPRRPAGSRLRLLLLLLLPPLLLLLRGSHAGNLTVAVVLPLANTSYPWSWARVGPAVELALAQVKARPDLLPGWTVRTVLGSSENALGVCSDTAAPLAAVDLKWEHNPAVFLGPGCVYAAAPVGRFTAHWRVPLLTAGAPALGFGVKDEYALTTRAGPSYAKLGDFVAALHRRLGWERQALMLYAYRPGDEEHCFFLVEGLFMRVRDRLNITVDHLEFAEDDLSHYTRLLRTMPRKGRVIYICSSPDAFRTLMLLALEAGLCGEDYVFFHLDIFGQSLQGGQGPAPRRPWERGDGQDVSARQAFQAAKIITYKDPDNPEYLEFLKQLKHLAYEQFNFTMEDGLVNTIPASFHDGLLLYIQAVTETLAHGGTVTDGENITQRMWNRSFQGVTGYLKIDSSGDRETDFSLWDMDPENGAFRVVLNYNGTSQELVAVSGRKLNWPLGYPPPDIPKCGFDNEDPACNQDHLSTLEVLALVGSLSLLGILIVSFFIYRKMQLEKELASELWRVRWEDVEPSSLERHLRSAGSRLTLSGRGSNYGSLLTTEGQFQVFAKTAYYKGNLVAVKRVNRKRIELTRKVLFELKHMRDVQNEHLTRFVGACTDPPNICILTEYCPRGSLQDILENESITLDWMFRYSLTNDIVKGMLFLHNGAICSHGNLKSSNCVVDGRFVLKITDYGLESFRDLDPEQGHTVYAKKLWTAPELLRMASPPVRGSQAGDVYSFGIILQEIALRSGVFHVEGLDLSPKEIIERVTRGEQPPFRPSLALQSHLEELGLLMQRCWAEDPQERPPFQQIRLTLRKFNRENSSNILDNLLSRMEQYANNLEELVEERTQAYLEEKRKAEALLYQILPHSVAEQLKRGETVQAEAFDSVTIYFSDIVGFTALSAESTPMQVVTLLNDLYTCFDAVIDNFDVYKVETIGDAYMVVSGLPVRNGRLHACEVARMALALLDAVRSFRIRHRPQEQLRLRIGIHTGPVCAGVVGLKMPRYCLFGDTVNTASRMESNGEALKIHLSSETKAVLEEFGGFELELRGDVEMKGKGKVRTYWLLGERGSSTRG
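Compound pre-incubated 30 min at room temperature on GloSensor-loaded HEK293 cells stably carrying hNpr1 and the pGS-40F cGMP biosensor. Stimulation uses hNppA at 0.1 nM final; luminescence is taken at baseline and 20 min post-agonist.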
SNCA expr inhib = inhibitors of alpha-synuclein (SNCA) gene expression; AID 1671194; 140,000 tested, 0.17% active; HEK-293 SNCA-luciferase knock-in, luminescence, 24 h; Potency, µM (highest dose often 57.2 µM), without a hit: top-dose activity change, negative = inhibition, most hits filed as inhibitors;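 also: plate controls were DMSO cells for no effect and cell-free wells for full effect; nearly all actives have a fitted effect of over 45% in size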
The depositor's hits bear a star; [ ] = another dose, or the depositor's remark. Unless noted, calls follow the shape of the dose curve; as a rule, active = well fitted curve in the direction sought with a large enough effect; inconclusive = small, poorly fitted or top-dose-only effect, or another doubt; inactive = no such curve, though single readings can be large; an effect the other way counts as inactive or inconclusive. Unless noted, % is scaled to controls: 0 for no effect and ±100 for the full control effect; potency is read from the fitted curve at half-maximal effect.

What do the screens show for `Cc1cccc(CNC(=O)Cc2ccc(N(Cc3ccc(F)cc3)C(=O)c3ccco3)cc2)c1`?
HEK293 viab: -8.4%; Luciferase inh: inactive; HEK293 tox: inconclusive; NIH3T3 tox: 39.8µM*; hNpr1 antagonist: -14.7%; SNCA expr inhib: -14.0%

Results for COc1ccc2c(c1)OCC(C(=O)NCCNc1cc(C)ccn1)C2 (stereo unspecified) ?
HEK293 viab: 9.6%; Luciferase inh: inactive; HEK293 tox: -14.9%; NIH3T3 tox: 79.4µM*; hNpr1 antagonist: 1.7%; SNCA expr inhib: -18.6%

Results for CC(=O)O[C@@H]1C[C@@]23C[C@@]24CC[C@H](OC2OC[C@@H](O)[C@H](O)[C@H]2O)C(C)(C)[C@@H]4CC[C@H]3[C@]2(C)CC3OC4(C[C@@H](C)C3[C@@]12C)OCC1(C)OC14 (stereo partly specified) ?
HEK293 viab: 0.6%[23.9 µM]

How did COCCN1CCCCCC(O)c2cc(C(=O)N3CCN(c4ccc(OC)cc4)CC3)ccc21 (stereo unspecified) do in these assays?
HEK293 viab: -16.7%; Luciferase inh: inactive; HEK293 tox: inconclusive; NIH3T3 tox: inconclusive; hNpr1 antagonist: 1.8%; SNCA expr inhib: 54.9%

How did O=C(CN1C(=O)C(Oc2ccc(F)cc2)C12CCCCC2)NCCc1ccccn1 (stereo unspecified) do in these assays?
HEK293 viab: 7.9%; HEK293 tox: -7.1%; NIH3T3 tox: -19.0%; SNCA expr inhib: 5.5%

What do the screens show for `O=C(NCc1cccs1)C1CCCN(Cc2cccc(-c3ccc(F)cc3F)c2)C1` (stereo unspecified)?
HEK293 viab: -9.7%; HEK293 tox: 44.7µM*; NIH3T3 tox: inconclusive; SNCA expr inhib: inconclusive

How did CN1CC(=O)N(C2CCCC2)Cc2c(NCc3cccc(C(F)(F)F)c3)ncnc21 do in these assays?
HEK293 viab: -14.2%; HEK293 tox: 35.5µM*; NIH3T3 tox: inconclusive; SNCA expr inhib: -12.8%

Results for CCN(CC)C(=O)CCc1c(C)nn(-c2cccc(C)c2)c1Oc1ccccc1 ?
HEK293 viab: -7.1%; Luciferase inh: inactive; HEK293 tox: inconclusive; NIH3T3 tox: inconclusive; hNpr1 antagonist: -25.3%; SNCA expr inhib: -1.3%

What do the screens show for `Cc1ccc(CN2CCC3(CC2)COc2ccccc2C(=O)N3)cc1`?
HEK293 viab: -5.3%; Luciferase inh: inactive; HEK293 tox: 28.2µM*; NIH3T3 tox: inconclusive; hNpr1 antagonist: -3.8%; SNCA expr inhib: -21.5%

Results for Cc1ccc(CC(=O)N2CCCN(c3cc(-c4ccc(C)c(C)c4)[nH]n3)CC2)cc1 ?
HEK293 viab: -11.8%; Luciferase inh: inactive; HEK293 tox: 31.6µM*; NIH3T3 tox: 31.6µM*; hNpr1 antagonist: inconclusive; SNCA expr inhib: inconclusive

Results for O=C(NCc1ccccn1)C1CCCCN1Cc1ccc(-c2ccsc2)cc1 (stereo unspecified) ?
HEK293 viab: 0.6%; HEK293 tox: 39.8µM*; NIH3T3 tox: 39.8µM*; SNCA expr inhib: -2.0%

Results for CC1(C(=O)NC2CCOCC2)CCc2cnc(Nc3ccccc3)nc21 (stereo unspecified) ?
HEK293 viab: -18.6%[87.6 µM]; Luciferase inh: inactive; HEK293 tox: 100µM*; NIH3T3 tox: inconclusive; hNpr1 antagonist: -0.3%[70.6 µM]; SNCA expr inhib: inconclusive

Results for O=C(Cc1ccc(F)cc1)N1CCC(C(=O)N2CCCC2c2nc3ccncc3[nH]2)CC1 (stereo unspecified) ?
HEK293 viab: 0.3%; HEK293 tox: -6.1%; NIH3T3 tox: -7.1%; SNCA expr inhib: 18.2%

How did COCCCNC(=O)c1nc2cccnc2n(CCc2ccccc2)c1=O do in these assays?
HEK293 viab: 5.2%[12.5 µM]; HEK293 tox: -19.8%; NIH3T3 tox: -11.7%; SNCA expr inhib: -19.1%

Results for CC1(C(=O)NCc2cccnc2)CCCc2cnc(NCc3ccccc3)nc21 (stereo unspecified) ?
HEK293 viab: 2.2%[87.6 µM]; Luciferase inh: inactive; HEK293 tox: inconclusive; NIH3T3 tox: 50.1µM*; hNpr1 antagonist: 5.9%[70.6 µM]; SNCA expr inhib: -14.0%[87.6 µM]

What do the screens show for `Cc1ccc(Nc2ccnc(N3CCCC3C(=O)NCC3CC3)n2)cc1` (stereo unspecified)?
HEK293 viab: inconclusive; HEK293 tox: 35.5µM*; NIH3T3 tox: -8.4%; SNCA expr inhib: 8.1%

Results for Cn1ncc2c(C(=O)NCc3ccc(F)c(F)c3)cc(C(C)(C)C)nc21 ?
HEK293 viab: -4.7%[12.5 µM]; HEK293 tox: 56.2µM*; NIH3T3 tox: inconclusive; SNCA expr inhib: inconclusive

How did O=C(Nc1cccc(-c2nnc3n2CCCC3)c1)C1CCCC1 do in these assays?
HEK293 viab: 5.2%; Luciferase inh: inactive; HEK293 tox: 10.5%; NIH3T3 tox: inactive; hNpr1 antagonist: 1.0%; SNCA expr inhib: -0.2%

What do the screens show for `c1ccc2c(c1)COC1(CCNC1)CN2CC1CCCCC1` (stereo unspecified)?
HEK293 viab: -19.3%[87.6 µM]; HEK293 tox: 79.4µM*; NIH3T3 tox: 31.6µM*; SNCA expr inhib: -19.9%[87.6 µM]

Results for COc1ccc(-n2nc(C3CCN(Cc4ccc(C#N)cc4)CC3)[nH]c2=O)cc1 ?
HEK293 viab: -28.3%; Luciferase inh: inactive; HEK293 tox: 22.4µM*; NIH3T3 tox: -27.7%; hNpr1 antagonist: -58.2%; SNCA expr inhib: 5.8%

What do the screens show for `COc1ccc(Cl)cc1-c1ccc2c(c1)C(=O)N1C[C@H](O)C[C@H]1C(=O)N2`?
HEK293 viab: 3.1%[87.6 µM]; Luciferase inh: inactive; HEK293 tox: inconclusive; NIH3T3 tox: inconclusive; hNpr1 antagonist: 2.7%[70.6 µM]; SNCA expr inhib: -10.6%[87.6 µM]

How did O=C(c1ccccn1)N1CCN(c2ccc3nnc(-c4ccccc4)n3n2)CC1 do in these assays?
HEK293 tox: -28.0%; NIH3T3 tox: inconclusive

What do the screens show for `CC(C)(C)c1ccc(C(=O)Nc2nc3c(s2)C[C@@H]2[C@](C)(CO)[C@H](O)CC[C@@]2(C)[C@@H]3CC(=O)NCc2ccco2)cc1`?
HEK293 viab: -17.0%; Luciferase inh: inconclusive; HEK293 tox: inconclusive; NIH3T3 tox: inconclusive; hNpr1 antagonist: -6.0%; SNCA expr inhib: -28.4%

How did CC(C)CNc1ccc2c(n1)C(C)(C(=O)Nc1ccncc1)CN(Cc1ccccc1)C2 (stereo unspecified) do in these assays?
HEK293 viab: inconclusive; Luciferase inh: inactive; HEK293 tox: 31.6µM*; NIH3T3 tox: 22.4µM*; hNpr1 antagonist: -16.2%[70.6 µM]; SNCA expr inhib: inconclusive

How did CC(C)c1ccc(CN2CCc3c(n(Cc4ccccc4)n(-c4ccccc4)c3=O)C2)cc1 do in these assays?
HEK293 viab: -24.9%; Luciferase inh: inactive; HEK293 tox: inconclusive; NIH3T3 tox: inconclusive; hNpr1 antagonist: -16.6%; SNCA expr inhib: -7.1%

Results for COc1ccccc1-c1cccc(C(=O)N2CCN(C(=O)c3ccccc3C)CC2)c1 ?
HEK293 viab: -25.2%[12.5 µM]; HEK293 tox: 31.6µM*; NIH3T3 tox: 35.5µM*; SNCA expr inhib: -9.4%

What do the screens show for `CC(C)(C)C(=O)N1CCCN(c2ccc3nnc(C4CC4)n3n2)CC1`?
HEK293 tox: -27.1%; NIH3T3 tox: -27.6%
